# Data: PubChem BioAssay AID2158 (National Center for Advancing Translational Sciences (NCATS), 2009)
# Where “and” joins values, the source holds several entries; their conditions need not be identical. Equal values may be shown once. Inconclusive results are not listed. Values without a mark were called inactive. Calls of active or inactive are those of the source. The call rests on the fitted dose curve; in most records, active means well fitted inhibition curve with a large enough effect; inconclusive means small, poorly fitted or top-dose-only effect; inactive means no such curve, though single readings can be large or run the other way.
# Target: Cruzipain (Trypanosoma cruzi) (UniProt P25779)
# Assay: Confirmation qHTS Assay for Inhibitors of Cruzain; further: nearly all actives have a fitted effect of over 40% in size;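 on activity change, negative = inhibition: plate controls were uninhibited enzyme control for no effect and buffer wells lacking enzyme for full effect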
# Conditions: purified cruzain, Z-FR-AMC fluorescence, 0.01% Triton
# In short: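 Reaction progress from the 60 s rise in AMC fluorescence (ex 360, em 450 nm) after adding 2 uM Z-FR-AMC. Before this, 1.5 nM cruzain sat 15 min at room temperature with compound in pH 5.5 acetate buffer with 5 mM DTT and 0.01% Triton X-100.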
# Potency means the concentration at half of the fitted maximal effect.
# Cruzipain (Trypanosoma cruzi), sequence (P25779 123-467 limits assumed): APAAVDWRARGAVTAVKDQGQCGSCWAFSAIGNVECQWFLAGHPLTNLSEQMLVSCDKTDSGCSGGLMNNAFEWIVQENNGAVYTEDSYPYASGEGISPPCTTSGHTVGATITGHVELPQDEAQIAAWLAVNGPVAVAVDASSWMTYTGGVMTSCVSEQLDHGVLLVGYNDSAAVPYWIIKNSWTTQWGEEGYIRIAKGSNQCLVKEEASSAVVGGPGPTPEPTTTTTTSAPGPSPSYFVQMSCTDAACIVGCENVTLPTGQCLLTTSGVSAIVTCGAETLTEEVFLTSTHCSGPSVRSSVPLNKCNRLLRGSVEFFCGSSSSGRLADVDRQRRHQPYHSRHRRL
Compound,"activity change, negative = inhibition",Potency
FC(F)Sc1ccc(N=C2NN=C(c3ccc4c(c3)OCCO4)CS2)cc1,-6.33%,–
O=C(CNC(=O)c1ccc2cc[nH]c2c1)OC(C(=O)Nc1cc(C(F)(F)F)ccc1Cl)c1ccccc1 (stereo not drawn),–,12.6 µM (active)
N#Cc1nc(Nc2cccc(F)c2)nc(NC2CCCC2)n1,–,0.0794 µM (active)
Cc1ccc(C(=O)NC2CCN(C#N)CC2)cc1,-5.84%,–
CCOc1nc(C#N)nc(N2CCCCC2)n1,–,2.51 µM (active) and 3.55 µM (active)
N#Cc1nc(Nc2cc(F)cc(Cl)c2)nc(NC2CCCC2)n1,–,0.141 µM (active)
COc1cc(OC)c(-c2nn3c(-c4cc(C)[nH]n4)nnc3s2)cc1OC,-21.4%,–
CC(C)CC(O)C(=O)Nc1cc(C(F)(F)F)ccc1Cl (stereo not drawn),-12%,–
N#Cc1nc(Nc2ccc(-c3ccccc3)cc2)nc(NC2CCCC2)n1,–,3.98 µM (active)
Cn1nc(-c2cccnc2)nc2c(=O)n(C)c(=O)nc1-2,–,1.12 µM (active)
CCN(CC)c1nc(C#N)nc(N2CCOCC2)n1,–,8.91 µM (active)
NC(=S)n1[nH]c(-c2ccc([N+](=O)[O-])cc2)c(N=Nc2ccc(O)cc2)c1=O,-8%,–
CCNc1nc(C#N)nc(Nc2ccccc2)n1,–,0.708 µM (active)
CC(C)(C)OC(=O)NCC(=O)NNC(=O)c1nc2ccccc2[nH]1,2.49%,–
NNC(=O)C(C(=O)OCc1ccccc1)c1ccccc1 (stereo not drawn),-1.2%,–
CCOC(=O)CNC(=O)C1CCCCC1,-11.9%,–
CCOC(=O)c1ccc(N2CSC3=C(C#N)C(c4cccs4)CC(=O)N3C2)cc1 (stereo not drawn),-9.35%,–
CC(C)NC(=O)COC(=O)CNC(=O)C1CCCCC1,–,14.1 µM (active)
Clc1ccccc1-c1nn2c(-c3cc(-c4ccccc4)n[nH]3)nnc2s1,-2.56%,–

Compound,"activity change, negative = inhibition",Potency
CC/C=C1/N=C2C(=O)N(C)C(=O)N=C2N(C)N1,–,0.631 µM (active)
O=C(CNC(=O)C(c1ccccc1)c1ccccc1)OCC(=O)c1cccc2ccccc12,17.8%,–
O=C(NCc1nnc(-c2cc3ccccc3[nH]2)s1)c1ccccc1,1%,–
O=C(c1ccco1)N1CCN(c2ncnc3c2[nH]c2ccc(Cl)cc23)CC1,-37.6%,–
CC(C)C[C@H](NC(=O)[C@@H]1O[C@H]1C(=O)O)C(=O)NCCCCN=C(N)N,–,0.112 µM (active)
CC(C)(C)OC(=O)NCc1nnc(C(C(=O)OCc2ccccc2)c2ccccc2)s1 (stereo not drawn),-11.8%,–
C(/Oc1ccccc1)=C1\Nn2c(nnc2-c2cc(-c3ccccc3)n[nH]2)S1,-9.74% and -7.34%,–
CCC(C)NC(=O)c1ccc2nc(-c3cccs3)c(-c3cccs3)nc2c1 (stereo not drawn),-5.12%,–
CCCN(CCC)c1nc(C#N)nc(N(CCC)CCC)n1,–,3.55 µM (active)
N#Cc1nc(Nc2ccc3ccccc3c2)nc(NC2CCCC2)n1,–,1.26 µM (active)
COc1cccc(C)c1NC(=O)C(OC(=O)CNC(=O)c1ccccc1)c1ccccc1 (stereo not drawn),–,25.1 µM (active)
Cc1ccc(OCCCn2c(CCNC(=O)C3CCCCC3)nc3ccccc32)cc1,–,0.794 µM (active)
O=C(CNC(=O)c1ccccc1)OCC(=O)c1cccc2ccccc12,-21.8%,–
COc1ccc2[nH]c(=O)c(CN(Cc3nnnn3Cc3ccco3)C3CCCCC3)cc2c1,–,14.1 µM (active)
CNc1oc(/C=C/c2cc(OC)c(OC)c(OC)c2)nc1C#N,–,15.8 µM (active)
O=C(Nc1ccc(O)c(-c2nc3ccccc3o2)c1)C1(c2ccc([N+](=O)[O-])cc2)CCCC1,-1.92%,–
Cc1ccc2[nH]c(=O)c(CN(CCO)Cc3nnnn3Cc3ccco3)cc2c1,-3.64%,–
CC(=O)Nc1ccc(/C=C/C(=O)c2ccc(-n3nncc3-c3ccccc3)cc2)cc1,31.4%,–
COc1ccccc1-c1nn2c(-c3cc(C)[nH]n3)nnc2s1,-12.2%,–
